Source: PubChem
Most compounds without a hit are left out; they make up all but 2.5% or so of the library.
MEKK3 PB1 HTS: modulators of MEKK3-MEK5 PB1 binding, primary screen, biochemical, wildtype MEKK3, multiplex bead flow cytometry, Alexa488-MEK5; binding response (% of control), % at 10 µM; 290,000 tested, 1.4% active; Mitogen-activated protein kinase kinase kinase 3 (Homo sapiens), Q99759; bead-based flow cytometry, Alexa488-MEK5 binding to MEKK3; actives lie on both sides; 0 = blocked by unlabeled MEK5, 100 = vehicle;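 active means binding response more than 3 SD above or below the average of its plate-row segment, actives on both sides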;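 further: Alexa488 bead fluorescence after subtracting the streptavidin-only scavenger bead signal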
MEKK2 mut-MEK5: MEK5 binding signal on mutant MEKK2 PB1, primary screen, biochemical, multiplex bead flow cytometry, Alexa488-MEK5; Alexa488-MEK5 binding to MEKK2 mutant; percent response, % at 10 µM; 290,000 tested, 0.35% active; AID 1530, 2009; in the data active means percent response above about 24%, passing the limit was not always enough
MEKK2 WT-MEK5: modulators of MEK5 binding to wildtype MEKK2, primary screen, biochemical, multiplex bead flow cytometry, Alexa488-MEK5. Mitogen-activated protein kinase kinase kinase 2 (Homo sapiens), Q9Y2U5. Alexa488-MEK5 binding to MEKK2 WT; actives lie on both sides. binding response (% of control), % at 10 µM. 290,000 tested, 1.1% active. AID 1531, 2009; in the data active means binding response below about 67% or above about 130%
GRK2 aptamer HTS: compounds blocking aptamer binding on GRK2 – biochemical, human GRK2, bead flow cytometry, HTS, primary screen; 330,000 tested, 0.59% active; inhibition of aptamer binding, % at 10 µM; Beta-adrenergic receptor kinase 1 (Homo sapiens), P25098; AID 488847, 2010; FAM-aptamer displacement from GRK2;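 active means inhibition of aptamer binding above 40%, roughly 3 SD of noise, on plates passing a quality check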;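 further: median bead fluorescence of bound FAM aptamer so fluorescent compounds give negative values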
Target sequence (P25098 whole entry, looked up): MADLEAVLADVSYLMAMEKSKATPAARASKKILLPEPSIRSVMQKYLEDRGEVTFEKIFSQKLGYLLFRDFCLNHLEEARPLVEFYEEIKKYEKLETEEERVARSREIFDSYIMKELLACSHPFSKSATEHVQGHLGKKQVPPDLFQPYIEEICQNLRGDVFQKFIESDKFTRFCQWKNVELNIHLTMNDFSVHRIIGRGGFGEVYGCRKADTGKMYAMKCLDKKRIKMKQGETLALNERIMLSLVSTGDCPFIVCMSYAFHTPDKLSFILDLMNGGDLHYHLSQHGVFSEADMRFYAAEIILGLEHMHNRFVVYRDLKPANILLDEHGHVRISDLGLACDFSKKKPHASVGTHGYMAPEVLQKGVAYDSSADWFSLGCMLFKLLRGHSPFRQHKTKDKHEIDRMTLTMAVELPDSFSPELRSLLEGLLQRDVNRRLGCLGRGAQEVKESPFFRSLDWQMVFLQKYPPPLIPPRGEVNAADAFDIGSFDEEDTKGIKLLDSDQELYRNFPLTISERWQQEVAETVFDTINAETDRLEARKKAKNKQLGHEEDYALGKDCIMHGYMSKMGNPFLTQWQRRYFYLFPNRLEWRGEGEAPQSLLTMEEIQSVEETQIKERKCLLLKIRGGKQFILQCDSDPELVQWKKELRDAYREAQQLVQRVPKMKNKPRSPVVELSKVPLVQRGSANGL
Active calls of the source: *; x = no result shown; [ ] = another dose, or the depositor's remark.

SMILES | MEKK3 PB1 HTS | MEKK2 mut-MEK5 | MEKK2 WT-MEK5 | GRK2 aptamer HTS
COc1ccc2nc(/C(C#N)=C\c3ccc(C(=O)O)cc3)[nH]c2c1 | 81.0 | 44.0 | 7.0* | 4.0
COc1ccc(-c2csc(/C(C#N)=C\c3ccc(OC)c([N+](=O)[O-])c3)n2)cc1 | 98.0 | -1.0 | 97.0 | 90.0*
O=C(CNCC1CCCCC1)Nc1cccc(S(=O)(=O)N2CCOCC2)c1 | 101.0 | -2.0 | 101.0 | 1.0
Cc1ccc2c(c1)C=CC(C)(C)S2=O (stereo not drawn) | 130.0* | 2.0 | 101.0 | 0.0
CN(CC(=O)Nc1ccccc1C(F)(F)F)C(=O)CC1OC(=O)c2ccccc21 (stereo not drawn) | 102.0 | 1.0 | 106.0 | 4.0
O=S(=O)(Nc1ccc(N2CCCCC2)cc1)c1ccc(F)cc1F | 111.0 | 16.0 | -10.0* | 0.0
CCN(CC)C(=O)[C@H]1C[C@H](CC(=O)NC(C)(C)C)C(=O)N2CCc3c([nH]c4cc(-c5ccco5)ccc34)[C@]12C | x | x | x | 44.0*
CCOc1ccc(-c2cc(C(=O)OC)[nH]n2)cc1 | 162.0* | 880.0* | 97.0 | 8.0
CCN(CC)CCNC(=O)c1ccc(NC(=O)c2ccc(Cl)c(S(=O)(=O)Nc3ccccc3OC)c2)cc1 | 104.0 | 12.0 | 147.0* | x
CCOC(=O)/C(=C/c1ccc(OC(=O)c2ccccc2)cc1)C(C)=O | 97.0 | 11.0 | 4.0* | 0.0
O=S(=O)(NCCOc1ccccc1Cl)c1ccc2oc3ccccc3c2c1 | x | x | x | 0.0
Cc1cc(Br)c(S(=O)(=O)NCc2ccncc2)cc1C | 101.0 | 2.0 | 100.0 | 33.0
CCCn1nnc(NC(=O)c2cccnc2Cl)n1 | 110.0 | 3.0 | 101.0 | 0.0
COc1ccccc1C(=O)COC(=O)Cn1c(C)csc1=O | x | x | x | 2.0
O=[N+]([O-])c1ccc(/C=C/c2ccncc2)cc1 | 99.0 | 8.0 | -2.0*[inhibitor] | 0.0
O=c1[nH]c(=S)[nH]c(O)c1N=Nc1ccc(-c2ccccc2)cc1[N+](=O)[O-] | 96.0 | 3.0 | -4.0* | x
O=C(NNC(=O)c1cccc(S(=O)(=O)N2CCN(c3ccccc3)CC2)c1)c1ccc(Cl)cc1 | 97.0 | 16.0 | 88.0 | 0.0
C/C(=N\Nc1nc2ccc(Cl)cc2o1)c1ccccc1 | 105.0 | 4.0 | -3.0* | 0.0
CC1Sc2ccc(S(=O)(=O)N3CCC(C(=O)N4CCN(C)CC4)CC3)cc2NC1=O (stereo not drawn) | 100.0 | -1.0 | 102.0 | 12.0
COc1ccc(/C=C(/C#N)C(=O)Nc2ccccc2C)cc1C(=O)O | 108.0 | 0.0 | 106.0 | 1.0
CC1CN(C(=O)c2cc3ccccc3cc2O)CC(C)O1 (stereo not drawn) | x | x | x | 0.0
Cc1ccc(C(=O)N2CCSC2=S)cc1 | 105.0 | 4.0 | -10.0* | 0.0
Cc1ccc(-n2c(C)nn(CC3CC3)c2=O)cc1 | 97.0 | -3.0 | 97.0 | 0.0
COc1ccc2c(c1)c(CC(=O)OC(C)C(=O)N(C)C)c(C)n2C(=O)c1ccc(Cl)cc1 (stereo not drawn) | 102.0 | 1.0 | 100.0 | 2.0
O=C(C1CCN(Cc2ccc(Cl)cc2)CC1)N1CCN(C(c2ccccc2)c2ccccc2)CC1 | 106.0 | 49.0 | 145.0* | 0.0
SMILES | MEKK3 PB1 HTS | MEKK2 mut-MEK5 | MEKK2 WT-MEK5 | GRK2 aptamer HTS
Cc1ccc2oc(=O)c3cc(C(=O)NCCCN4CC(C)CC(C)C4)sc3c2c1 (stereo not drawn) | 101.0 | 13.0 | 142.0* | 0.0
CC1(C)CC(=O)/C(=C\c2cccc([N+](=O)[O-])c2)C(C)(C)N1 | 132.0* | 1.0 | 107.0 | 0.0
O=C(Nc1ccc(Nc2ccncc2)cc1)c1ccc(Nc2ccnc3ccc([N+](=O)[O-])cc23)cc1 | 61.0*[inhibitor] | -13.0 | 72.0*[inhibitor] | x
CCOC(=O)c1c(-c2ccc(OC)cc2)csc1NC(=O)CSc1nnc(C)c(=O)[nH]1 | 98.0 | -2.0 | 92.0 | 0.0
N#CCC(=O)N/N=C/c1ccc(N2N=C(c3ccccc3)CC2c2ccccc2)cc1 (stereo not drawn) | 97.0 | -8.0 | 74.0 | 67.0*
Cc1ccc(C)c(Cn2c(C(C)O)nc3ccccc32)c1 (stereo not drawn) | 105.0 | 10.0 | 108.0 | 0.0
CC1CCN(CCCNC(=O)c2cc3c(s2)-c2ccccc2OC3)CC1 | 104.0 | 11.0 | 134.0* | 0.0
COc1cc2ccccc2cc1C(=O)N(CCN(C)C)c1nc2ccc(C)cc2s1 | 100.0 | 9.0 | 135.0* | 0.0
CCN(CC)c1ccc(/C=N/NC(=O)c2cccc(S(=O)(=O)Nc3ccccc3OC)c2)c(O)c1 | 107.0 | 4.0 | 111.0 | 70.0*
Cc1cccnc1NC(=O)CCn1c(=O)oc2ccccc21 | 103.0 | 1.0 | 100.0 | 1.0
C[C@]12c3[nH]c4cc(-c5ccco5)ccc4c3CCN1C(=O)[C@@H](CC(=O)NCCCn1ccnc1)C[C@@H]2C(=O)N1CCCCC1 | x | x | x | 52.0*
CCN(CC)c1ccc2c(Cl)c(Br)c(=O)oc2c1 | 90.0 | -2.0 | -27.0* | 2.0
Cc1ccc(-c2cc3onc(-c4ccccc4)c3c(=O)n2C)cc1 | x | x | x | 0.0
CCOC(=O)CCCCC(=O)c1[nH]c(=O)[nH]c1CSc1nnc2c3ccccc3n(C(C)C)c2n1 | 131.0* | 0.0 | 108.0 | 0.0
COc1cc(/C=N/O)ccc1OCc1ccc(Cl)cc1 | 96.0 | -4.0 | 92.0 | 0.0
CCOc1cc(/C=N/NC(N)=O)cc(Br)c1OCC(=O)Nc1cccc2ccccc12 | 114.0 | 14.0 | 111.0 | 1.0
COc1ccc(/C(O)=C2/C(=O)C(=O)N(CCN(C)C)C2c2ccc(C)cc2)cc1Cl (stereo not drawn) | 107.0 | 5.0 | 112.0 | 0.0
Cc1cc(N2CCCC2)c(C)cc1C=O | 95.0 | -6.0 | -46.0* | 0.0
CCC(C)(C)C1CCc2[nH]nc(C(=O)NCC3CC3)c2C1 (stereo not drawn) | x | x | x | 0.0
CCn1c(SCC(=O)O)nnc1-c1ccccc1OC | 105.0 | -2.0 | 102.0 | 7.0
Cc1ccccc1Cn1nc(C)c(NC(=O)C2(C)CC2(Cl)Cl)c1C (stereo not drawn) | 103.0 | -1.0 | 104.0 | 0.0
COc1ccc(CN2CC(C(=O)NCCC3=CCCCC3)CC2=O)cc1 (stereo not drawn) | 101.0 | 6.0 | 102.0 | 0.0
CN(C)CCCNC(=S)NCC(c1ccc(Cl)cc1Cl)c1c[nH]c2ccccc12 (stereo not drawn) | 110.0 | 73.0* | 223.0* | 0.0
CCc1ccccc1OCC(=O)Nc1ccc(S(N)(=O)=O)cc1 | 102.0 | -2.0 | 95.0 | 1.0
